From PubChem BioAssay (NCATS)
Records with an inconclusive call do not appear. Calls of active or inactive are those of the source. The call rests on the fitted dose curve; in most records, active means well fitted curve in the direction sought with a large enough effect; inconclusive means small, poorly fitted or top-dose-only effect, or another doubt; inactive means no such curve, though single readings can be large; an effect the other way counts as inactive or inconclusive.

Key:
[1] = target: Cytochrome P450 2D6 (Homo sapiens) (UniProt P10635); assay: qHTS for inhibitors of CYP2D6 against the NCATS DSHEA and TCM libraries (AID 1919972); further: on the % scale 0 is the no-effect control and ±100 the full control effect
Cytochrome P450 2D6 (Homo sapiens), sequence (P10635 whole entry, looked up): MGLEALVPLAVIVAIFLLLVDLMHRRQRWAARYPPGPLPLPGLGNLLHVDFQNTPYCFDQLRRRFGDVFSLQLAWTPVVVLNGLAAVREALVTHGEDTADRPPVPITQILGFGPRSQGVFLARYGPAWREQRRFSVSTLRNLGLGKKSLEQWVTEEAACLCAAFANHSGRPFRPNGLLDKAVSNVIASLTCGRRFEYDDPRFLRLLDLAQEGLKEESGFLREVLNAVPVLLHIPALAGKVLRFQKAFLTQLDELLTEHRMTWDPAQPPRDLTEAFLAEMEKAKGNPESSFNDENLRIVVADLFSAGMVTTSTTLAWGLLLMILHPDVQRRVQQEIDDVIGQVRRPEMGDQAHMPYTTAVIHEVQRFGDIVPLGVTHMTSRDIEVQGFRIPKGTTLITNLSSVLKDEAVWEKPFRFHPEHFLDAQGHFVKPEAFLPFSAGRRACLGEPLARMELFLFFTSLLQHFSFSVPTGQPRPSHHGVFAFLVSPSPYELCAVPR
In short: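 qHTS, concentration–response format with most substances from 19.5 nM. CYP2D6 + pro-luciferin substrate, 15 min with compound, then 1x NADPH regen, 30–45 min RT dark. Glo detection 30 min, luminescence. Quinidine control.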

[2] = target: Cytochrome P450 2C9 (Homo sapiens) (UniProt P11712); assay: qHTS for inhibitors of CYP2C9 against the NCATS DSHEA and TCM libraries (AID 1919973);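 further: luminogenic pro-luciferin CYP2C9 substrate turned into luciferin with NADPH regeneration; series mostly up to about 34 µM; on the % scale 0 is the no-effect control and ±100 the full control effect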
Cytochrome P450 2C9 (Homo sapiens), sequence (P11712 whole entry, looked up): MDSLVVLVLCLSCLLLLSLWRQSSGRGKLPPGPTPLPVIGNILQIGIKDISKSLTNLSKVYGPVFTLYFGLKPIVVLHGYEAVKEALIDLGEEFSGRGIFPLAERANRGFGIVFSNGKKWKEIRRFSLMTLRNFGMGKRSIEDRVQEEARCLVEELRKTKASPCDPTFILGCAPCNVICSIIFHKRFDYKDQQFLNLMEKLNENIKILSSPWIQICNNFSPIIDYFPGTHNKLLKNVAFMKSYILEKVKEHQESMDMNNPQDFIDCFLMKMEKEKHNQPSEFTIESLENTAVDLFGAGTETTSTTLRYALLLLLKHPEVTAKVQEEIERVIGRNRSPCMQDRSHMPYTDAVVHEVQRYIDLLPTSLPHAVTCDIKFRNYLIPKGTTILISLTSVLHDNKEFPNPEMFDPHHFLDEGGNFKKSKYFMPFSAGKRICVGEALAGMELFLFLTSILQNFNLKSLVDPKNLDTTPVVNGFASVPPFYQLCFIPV
In short: (§1)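 Substances were tested against enzyme with a pro-luciferin substrate; minus-enzyme wells served as background. After NADPH-initiated oxidation (30-45 min, RT), light was generated with P450-Glo reagent.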

[3] = KB-3-1 P-gp reporter qHTS against the NCATS DSHEA and TCM libraries (AID 1919975); further: 0% is about no effect
In short: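 Cell viability qHTS: 500 KB-3-1 cells/well, substances in titration, ~72 h, 37C; luminescent CellTiter-Glo read.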

[4] = qHTS Counterscreen for compound interference against the NCATS DSHEA and TCM libraries (AID 1919978); conditions: firefly luciferase detection reagent interference, luminescence;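 further: compounds preincubated with 1 µM D-luciferin or buffer before detection reagent; % of control where 0% means no effect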
In short: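 Interference check: test samples were incubated with D-luciferin (final 1 uM) or buffer only for 15 min, room temperature, in a qHTS titration up to 39.8 uM, then developed with detection reagent and read by luminescence.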

[5] = Dual reporter qHTS for agonist of Pregnane X Receptor (hPXR) against the NCATS DSHEA and TCM libraries: Fluorescence readout (AID 1920058); further: 0% is about no effect
In short: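 Fluorescence read-out for cell viability: CellTiter-Fluor, 1 h at 37 °C, Ex/Em 405/540 nm. This followed ~24 h treatment of hPXR-Luc HepG2 cells with substances in agonist mode.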

[6] = target: Nuclear receptor subfamily 1 group I member 2 (Homo sapiens) (UniProt O75469); assay: Dual reporter qHTS for antagonist of Pregnane X Receptor (hPXR) against the NCATS DSHEA and TCM libraries: Luminescence Readout (AID 1920060);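 further: HepG2 cells carrying hPXR luciferase reporter stimulated with rifampicin at 2 µM; 0% is about no effect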
Nuclear receptor subfamily 1 group I member 2 (Homo sapiens), sequence (O75469 whole entry, looked up): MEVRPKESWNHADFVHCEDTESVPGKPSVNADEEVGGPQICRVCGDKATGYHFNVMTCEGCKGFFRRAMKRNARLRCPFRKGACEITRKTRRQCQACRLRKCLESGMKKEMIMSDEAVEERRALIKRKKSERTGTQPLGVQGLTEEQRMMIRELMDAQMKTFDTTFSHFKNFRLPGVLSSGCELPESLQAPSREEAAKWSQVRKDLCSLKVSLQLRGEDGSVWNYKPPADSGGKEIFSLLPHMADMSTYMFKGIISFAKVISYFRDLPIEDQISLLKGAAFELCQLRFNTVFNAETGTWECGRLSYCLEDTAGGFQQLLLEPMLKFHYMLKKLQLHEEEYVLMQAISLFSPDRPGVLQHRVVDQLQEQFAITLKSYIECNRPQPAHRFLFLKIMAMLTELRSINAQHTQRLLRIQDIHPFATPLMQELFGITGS
In short: (§2)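 In antagonist mode, 2 uM rifampicin was added to hPXR-Luc HepG2 cells alongside test substances, incubated 24 h at 37 C; luminescence gave reporter activity, and CellTiter-Fluor fluorescence (405/540 nm) gave viability.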

[7] = Dual reporter qHTS for antagonist of Pregnane X Receptor (hPXR) against the NCATS DSHEA and TCM libraries: Fluorescence Readout (AID 1920061); further: 0% is about no effect
In short: as §2

[8] = target: Cytochrome P450 2C19 (Homo sapiens) (UniProt P33261); assay: qHTS for inhibitors of CYP2C19 against the NCATS DSHEA and TCM libraries (AID 1919974);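 further: luminescence from luciferin released by CYP2C19 oxidation of a pro-luciferin substrate; on the % scale 0 is the no-effect control and ±100 the full control effect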
Cytochrome P450 2C19 (Homo sapiens), sequence (P33261 whole entry, looked up): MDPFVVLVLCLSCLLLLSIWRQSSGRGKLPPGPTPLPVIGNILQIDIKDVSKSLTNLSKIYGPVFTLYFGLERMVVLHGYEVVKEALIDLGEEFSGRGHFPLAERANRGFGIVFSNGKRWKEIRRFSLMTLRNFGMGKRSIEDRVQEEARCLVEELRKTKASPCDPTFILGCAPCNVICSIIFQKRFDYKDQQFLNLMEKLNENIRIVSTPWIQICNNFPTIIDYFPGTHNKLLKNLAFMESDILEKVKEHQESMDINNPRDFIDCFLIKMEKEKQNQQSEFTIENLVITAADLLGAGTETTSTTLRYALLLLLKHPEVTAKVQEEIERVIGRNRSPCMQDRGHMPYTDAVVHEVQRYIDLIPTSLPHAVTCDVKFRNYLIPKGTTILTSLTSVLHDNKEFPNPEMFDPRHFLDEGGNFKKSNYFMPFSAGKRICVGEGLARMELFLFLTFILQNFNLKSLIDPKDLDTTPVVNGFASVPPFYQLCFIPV
In short: as §1

[9] = target: Cytochrome P450 1A2 (Homo sapiens) (UniProt P05177); assay: qHTS for inhibitors of CYPIA2 against the NCATS DSHEA and TCM libraries (AID 1919976); further: series mostly up to about 37 µM; on the % scale 0 is the no-effect control and ±100 the full control effect
Cytochrome P450 1A2 (Homo sapiens), sequence (P05177 whole entry, looked up): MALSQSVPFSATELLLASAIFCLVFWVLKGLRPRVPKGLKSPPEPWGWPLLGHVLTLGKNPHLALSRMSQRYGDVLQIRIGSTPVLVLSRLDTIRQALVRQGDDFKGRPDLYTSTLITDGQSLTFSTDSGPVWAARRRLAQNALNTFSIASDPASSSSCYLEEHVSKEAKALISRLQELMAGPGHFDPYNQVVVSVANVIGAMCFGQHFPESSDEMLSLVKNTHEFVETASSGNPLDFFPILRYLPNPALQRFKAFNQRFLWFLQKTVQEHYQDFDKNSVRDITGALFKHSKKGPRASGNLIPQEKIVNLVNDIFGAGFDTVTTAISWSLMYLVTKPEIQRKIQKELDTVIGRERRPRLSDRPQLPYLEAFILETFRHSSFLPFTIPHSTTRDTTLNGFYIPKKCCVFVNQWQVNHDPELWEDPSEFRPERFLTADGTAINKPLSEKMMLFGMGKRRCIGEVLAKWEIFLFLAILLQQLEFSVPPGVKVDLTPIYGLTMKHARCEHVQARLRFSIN
In short: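 Luminescence read-out: pro-luciferin converted to D-luciferin by CYP1A2, detected with P450-Glo reagent after 30 min RT. Enzyme plus substrate got compounds for 15 min RT; NADPH regeneration solution (final 1x) started a 30-45 min reaction, light-protected.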

[10] = target: Nuclear receptor subfamily 1 group I member 2 (Homo sapiens) (UniProt O75469); assay: Dual reporter qHTS for agonist of Pregnane X Receptor (hPXR) against the NCATS DSHEA and TCM libraries: Luminescence readout (AID 1920059); further: 0% is about no effect
In short: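 hPXR-LucHepG2 cells in phenol red-free DMEM with 5% charcoal-stripped FBS, 2000 cells/well, attached 5 h, then exposed 24 h at 37C to compounds; rifampicin as positive agonist control (2.8 nM–92 uM). Luciferase luminescence read.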

Measured: max response

O=C(O)/C=C/c1ccc(O)c(O)c1
inactive: [1] | [2] | [3] | [4] -3.07% | [5] | [6] | [7]

C=C1C[C@@]23CC[C@H]4[C@@](C)(CCC[C@@]4(C)C(=O)OC4OC(CO)C(O)C(O)C4O)[C@@H]2CC[C@]1(OC1OC(CO)C(O)C(O)C1OC1OC(CO)C(O)C(O)C1O)C3 (some centres not stated)
inactive: [1] | [2] | [8] | [3] | [9] | [4] 4.65% | [5] | [10] | [6] | [7]
